High-throughput results deposited in PubChem BioAssay by The Scripps Research Institute Molecular Screening Center.
DAX1 inh-1: inhibits human nuclear receptor DAX1. P51843. HEK293 Gal4-DAX1 luciferase reporter, luminescence. inhibition, % at 6.75 µM. 340,000 compounds, 0.99% hits;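 active = inhibition above the mean over all tested compounds plus 3 SD, cut at about 4.2% in these data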;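 also: 0% = DAX1-transfected cells with DMSO and 100% = empty-vector control cells with DMSO; inhibition shows as a rise in luminescence from relieved DAX1 repression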
Target sequence (P51843 207-470 limits assumed): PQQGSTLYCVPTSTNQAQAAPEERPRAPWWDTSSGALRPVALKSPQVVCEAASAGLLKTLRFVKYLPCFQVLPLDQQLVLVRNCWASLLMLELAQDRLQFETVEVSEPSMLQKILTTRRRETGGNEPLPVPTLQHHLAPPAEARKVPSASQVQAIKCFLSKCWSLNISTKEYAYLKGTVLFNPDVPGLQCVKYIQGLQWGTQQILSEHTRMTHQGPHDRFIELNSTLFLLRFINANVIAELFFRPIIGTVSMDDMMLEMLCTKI
SMARCA2 activ: activators of SMARCA2 function; activation, % at 9.1 µM; 370,000 compounds, 1% hits; MG213 cells, MMTV-luciferase reporter, dexamethasone, overnight; AID 652017; in the data active = activation above about 7.8%;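 also: 0% = vehicle wells and 100% = reference activator wells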
ssDAF-12 act: activators of S. stercoralis DAF-12 nuclear receptor | HEK293 ssDAF-12/GRIP1 lit1-tk-luc reporter, luminescence; % of 3 µM dafachronic acid response | activation, % at 6.8 µM | 370,000 compounds, 1% hits;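 active = activation above the mean over all tested compounds plus 3 SD, cut at about 0.9% in these data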;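 also: 0% = DMSO-only wells and 100% = 3 µM delta7-dafachronic acid wells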
hcDAF-12 act: activates DAF-12 receptor from parasite H. contortus; AID 652067; activation, % at 6.8 µM; HEK293 hcDAF-12 lit1-tk-luc reporter, luminescence; 0% DMSO, 100% Δ7-dafachronic acid; 370,000 compounds, 1.4% hits;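 active = activation above the mean of all tested compounds plus 3 SD, cut at about 5.5% in these data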;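 also: 100% = response to 3 µM Δ7-dafachronic acid high control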
DAX1 inh-2: blocks DAX1 repression of SF-1 activated StAR promoter. HEK293T StAR-luciferase reporter, SF-1/DAX-1 repression relief. inhibition, % at 6.8 µM. 370,000 compounds, 1.1% hits. AID 652010;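 active = inhibition above the mean over all tested compounds plus 3 SD, cut at about 3.6% in these data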;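 also: 0% = DAX-1 cells with DMSO and 100% = cells lacking DAX-1 with DMSO; higher inhibition means more luminescence from relief of DAX-1 repression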
hgDAF-12 ag: hgDAF-12 agonism, primary luciferase screen; activation, % at 6.8 µM; AID 687014; 370,000 compounds, 1.8% hits; HEK293 GAL4-hgDAF12 UAS-luciferase reporter, agonist luminescence; normalized to butyrate control;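 active = activation above a cutoff set at the mean of all screened compounds plus 3 SD, cut at about 10% in these data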;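 also: 0% = DMSO wells and 100% = sodium butyrate wells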
SMARCA2 act conf: SMARCA2 activation, confirmation screen; shares compounds with SMARCA2 activ; MG213 cells, MMTV-luciferase with dexamethasone, luminescence, overnight; MG213 cells expressing E1A, Rb sequestered; DMSO wells 0%, reference activator 100%; activation, % at 9.1 µM; 3,500 compounds, 30% hits; AID 652260;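 active = activation above its plate's cutoff, the mean activation of tested wells plus 3 SD, cut at about 7.9% in these data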
VP16 Luc act: GAL4-VP16 reporter activation counter-screen | HEK293 GAL4-VP16 pG5luc reporter, luciferase luminescence; scaled: DMSO wells 0%, SAHA wells 100% | activation, % at 9.1 µM | AID 686939 | shares compounds with SMARCA2 activ | 3,500 compounds, 41% hits;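 active = activation above the solvent-only control well mean plus 3 SD, averaged across control plates, cut at about 5.2% in these data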
Numbers without * were called inactive; nt = no result given. Only some compounds are listed: those with a hit (about 4.8% of all), similar ones and a draw of the others.

SMILES	DAX1 inh-1	SMARCA2 activ	ssDAF-12 act	hcDAF-12 act	DAX1 inh-2	hgDAF-12 ag	SMARCA2 act conf	VP16 Luc act
CCCOP(=O)(OCCC)C(Nc1ccc(C(=O)O)cc1)c1ccccc1 (stereo unspecified)	3.6	2.0	-1.9	1.4	-0.2	5.6	nt	nt
COC(=O)c1cccc(Oc2cccc(C(F)(F)F)c2)n1	-0.3	11.0*	-0.8	-1.5	0.1	-0.3	1.7	2.2
COc1cccc(NC(=O)c2nn(C)cc2Br)c1	1.1	8.0*	-1.1	0.4	0.1	3.6	4.0	3.0
COc1cc2c(cc1OC)-c1cc(Nc3ccc(C)cc3)nc(=O)n1CC2	2.4	9.9*	-1.6	-3.4	0.1	-1.7	9.2*	4.5
Cc1cc(C(=O)OCC(=O)N(CC(C)C)c2c(N)n(Cc3ccccc3)c(=O)[nH]c2=O)c2ccccc2n1	0.3	-0.2	0.1	0.4	1.6	2.1	nt	nt
C/C(Cc1ccccc1)=N\NC(=O)c1cccnc1	-0.4	-1.7	-0.3	-2.8	0.1	-1.3	nt	nt
Cc1ccc(NC(=O)N2CCCCCC2)c(C)c1	1.4	9.6*	-1.2	-0.1	2.9	1.8	5.7	0.2
CC1CC(=O)Nc2ccccc2N1C(=O)Cn1cnc2ccc(Br)cc2c1=O (stereo unspecified)	-0.6	-0.4	-1.2	0.2	2.7	3.9	nt	nt
Cc1ccccc1NS(=O)(=O)c1nnc(NC(=O)c2ccccc2F)s1	1.3	-0.6	-0.6	0.2	-0.3	0.6	nt	nt
Cc1ccc(NC(=S)NC(=O)C2CC2)c(C)c1	1.4	8.8*	-0.3	3.2	4.0*	6.9	4.3	2.5
O=C(CSc1nnc(-c2cccnc2)n1-c1ccccc1)c1ccccc1Cl	nt	8.6*	0.0	-0.7	-0.2	3.9	2.3	1.5
COc1ccc(Br)c(C(=O)Nc2nc3ccccc3[nH]2)c1	0.5	8.8*	-0.6	1.3	1.0	3.1	7.8*	2.1
COc1cc(Cl)ccc1OCc1cc(C(=O)N(C)C2CCOC2)no1 (stereo unspecified)	1.0	8.7*	-0.8	2.6	0.7	6.0	5.1	3.9
CCOC(=O)C(Nc1ccc2ccccc2c1)C(=O)OCC	-0.1	8.3*	0.3	5.7*	0.3	5.5	7.9*	1.7
Cc1c(C(N)=O)sc2nc(-c3ccccc3)cn12	-0.3	9.9*	-0.5	2.2	0.8	4.9	4.6	12.8*
COc1ccc(C2CC2C(=O)c2ccccn2)cc1 (stereo unspecified)	1.0	8.6*	-0.6	1.1	-0.5	5.6	4.5	4.7
O=C(Nc1ccc(N2CCOCC2)cc1)c1ccc([N+](=O)[O-])o1	1.4	14.5*	0.6	2.2	-0.6	8.0	18.1*	7.3*
O=C(NC1CC2CCCC(C1)N2C(=O)Nc1ccccc1)c1ccccc1 (stereo unspecified)	1.6	-0.9	-0.7	-0.9	-0.1	-2.5	nt	nt
O=C(N/N=C/c1ccc(Br)s1)c1cccs1	nt	-1.7	-0.2	2.6	-0.3	8.6	nt	nt
CC(C)Oc1cccc(C(=O)C2CCCN(Cc3cccn3-c3cccnc3)C2)c1 (stereo unspecified)	0.4	-5.0	-1.6	-1.3	-0.8	-5.5	nt	nt
Cc1[nH]c2ccccc2c1/C=N/Nc1nc2ccccc2[nH]1	nt	21.3*	-1.0	2.3	-1.4	-1.8	9.2*	4.9
Cc1ccc(NC(=O)Nc2ccc3c(c2)CCC3)cc1C	-0.4	2.3	-0.4	1.8	3.4	3.9	nt	nt
CC(C)Oc1ccc(CNC(=S)N/N=C/c2ccc([N+](=O)[O-])cc2)cc1	2.4	10.2*	-1.7	-2.3	-0.4	6.3	-0.7	4.1
COc1cccc(N2CCN(c3ccc4nnc(CCC(=O)Nc5ccc(F)cc5F)n4n3)CC2)c1	0.9	-1.1	-1.3	1.7	0.2	2.5	nt	nt
Cc1ccccc1NC(=O)c1ccc([N+](=O)[O-])o1	1.1	10.6*	-0.9	-2.0	-2.4	-4.6	11.2*	3.5
SMILES	DAX1 inh-1	SMARCA2 activ	ssDAF-12 act	hcDAF-12 act	DAX1 inh-2	hgDAF-12 ag	SMARCA2 act conf	VP16 Luc act
O=C1CS/C(=C/C(=O)c2ccccc2)N1	0.3	3.5	-1.0	-0.7	-0.1	1.3	nt	nt
O=C1c2cccc3cccc(c23)C(=O)N1c1cccnc1	-0.6	8.5*	-1.0	-2.3	0.3	-2.2	-0.7	1.1
CC(C)Oc1ccc(C(=O)OCC(=O)c2ccc[nH]2)cc1	0.7	11.6*	-0.8	3.2	1.3	10.0	9.4*	7.3*
Cc1cccc(C(=O)N/N=C2/SCC(=O)N2Cc2ccccc2)c1	-0.2	-4.9	-1.2	-0.2	0.6	-2.2	nt	nt
Cc1cc(=O)oc(C)c1C(=O)NCCc1ccccc1	-1.1	1.1	-1.3	0.1	0.6	0.8	nt	nt
COc1ccc(-c2cn3nc(C)c(C)nc3n2)cc1OC	1.2	-1.7	-0.1	0.7	2.5	1.5	nt	nt
CCOC(OCC)c1cn(Cc2ccc3c(c2)C(=O)c2ccccc2C3=O)nn1	nt	0.3	-0.6	0.8	0.1	3.3	nt	nt
Cc1cccc2c(C(=O)n3cccn3)cc(-c3ccccc3Cl)nc12	-0.2	2.1	-1.0	3.4	0.6	-1.4	nt	nt
O=Cc1ccc(OCc2ccc3ccccc3c2)cc1	-0.5	8.2*	-0.4	3.0	0.8	11.8*	4.9	6.1*
COc1cc(C)ccc1OCc1cc(C(=O)NC(c2ccccn2)C(F)(F)F)no1 (stereo unspecified)	-1.1	1.2	-1.1	-0.5	-1.8	3.5	nt	nt
O=C(CN1C(=O)c2ccccc2C1=O)NCc1ccncc1	3.1	-3.0	-0.7	-0.8	-0.5	-1.3	nt	nt
CC1=C(C(=O)N2CCOCC2)CC(CC(=O)NCC2CCCCC2)C(=O)N1CCCN1CCCC1=O (stereo unspecified)	-0.2	-1.8	-0.9	-0.1	0.4	1.2	nt	nt
N#C/C(=C/c1ccc(N2CCOCC2)o1)C(=O)Nc1ccccc1	1.1	8.8*	-0.2	5.9*	3.2	11.2*	7.3	11.2*
COc1ccc(Nc2nnc(SCC(=O)N3CCCC3)s2)cc1	0.2	1.4	-1.4	-1.6	-0.4	0.0	nt	nt
COc1cccc(NC(=O)c2ccc3nsnc3c2)c1	0.1	8.1*	0.9	2.6	0.8	8.8	3.7	10.3*
Cn1ccc(NC(=O)c2ccc(Cl)cc2Cl)n1	0.6	8.6*	-0.9	-1.0	3.9*	7.2	5.5	10.4*
COc1cc2c(cc1NC(=O)c1cccc(F)c1)CCCC2	0.2	3.4	-0.6	3.5	0.8	-0.8	nt	nt
